Assay results as given in PubChem BioAssay (NCI).
This is part of a sample that, as a whole, favours compounds with a hit. Of some 79,000 tested, about 15% had one in any assay. A number with no mark means an inactive call. Calls of active or inactive are those of the source. No stated cut-off is given here; in the data, active means growth inhibition above about 70%; inactive means the rest.

How the values were obtained:
[1] = NCI Yeast Anticancer Drug Screen. Data for the rad50 strain (AID 155);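 further: 0% = growth of vehicle-only cultures of the same strain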; details: S. cerevisiae rad50 strain growth inhibition, active compounds read high
How it was run: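 Inhibition values express reduced yeast growth in compound-treated cultures relative to vehicle-treated controls.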

[2] = NCI Yeast Anticancer Drug Screen. Data for the mec2-1 strain (AID 157); details: S. cerevisiae mec2-1 strain, active compounds read high
How it was run: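 Using mec2-1 yeast: add compound, measure growth, express inhibition versus vehicle-treated cultures.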

[3] = NCI Yeast Anticancer Drug Screen. Data for the sgs1 mgt1 strain (AID 161);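 further: 0% = growth of cultures given vehicle only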; details: S. cerevisiae sgs1 mgt1 strain, active compounds read high
How it was run: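 Compounds are added to genetically altered yeast, and growth is compared with cultures given vehicle alone to give percent inhibition.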

[4] = NCI Yeast Anticancer Drug Screen. Data for the cln2 rad14 strain (AID 165);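 further: 0% = growth equal to vehicle treated cultures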; details: S. cerevisiae cln2 rad14 strain, active compounds read high
How it was run: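 Yeast strain cln2 rad14, bearing defects in cell cycle control and DNA repair, serves as the test system; values reflect growth inhibition compared with vehicle.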

[5] = NCI Yeast Anticancer Drug Screen. Data for the bub3 strain (AID 167); details: S. cerevisiae bub3 mutant strain, active compounds read high
How it was run: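 Steps: expose the mutant yeast strain to compound; grow alongside vehicle-treated cultures; measure growth; express inhibition against the vehicle cultures.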

[6] = NCI Yeast Anticancer Drug Screen. Data for the mlh1 rad18 strain (AID 175); details: S. cerevisiae mlh1 rad18 strain growth inhibition, active compounds read high
How it was run: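 Steps: expose repair-defective yeast to compound; measure growth; express inhibition against vehicle-treated controls.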

[7] = at 5.0 µM (retest, dose inferred, filed as 0.5)
[8] = at 50.0 µM (retest, dose inferred, filed as 5.0)

Compound | growth inhibition [1, 7] | growth inhibition [1, 8] | growth inhibition ([1]; at 50.0 µM) | growth inhibition [2, 7] [%] | growth inhibition [2, 8] | growth inhibition ([2]; at 50.0 µM) | growth inhibition [3, 7] [%] | growth inhibition [3, 8] | growth inhibition ([3]; at 50.0 µM) | growth inhibition [4, 7] [%] | growth inhibition [4, 8] | growth inhibition ([4]; at 50.0 µM) | growth inhibition [5, 7] | growth inhibition [5, 8] | growth inhibition ([5]; at 50.0 µM) | growth inhibition [6, 7] | growth inhibition [6, 8] | growth inhibition ([6]; at 50.0 µM)
c1ccc2c(c1)C[n+]1ccc3ccccc3c1-c1c3ccccc3cc[n+]1C2 | 8% | 28% | 64.2% | 6 | 20% | 13.4% | 11 | 40% | 69.8% | 1 | 18% | 53% | -2% | 4% | 7.85% | 7% | 21% | 65.8%
CC(C)C(=O)NNc1ccccc1 | 28% | 77% (active) | 93.1% (active) | 1 | 57% | 34.2% | 18 | 70% (active) | 87.2% (active) | 15 | 67% | 93.2% (active) | 21% | 95% (active) | 70.4% (active) | 39% | 92% (active) | 83.2% (active)
CC(=O)OCC(=O)[C@@]1(O)[C@H](C)C[C@H]2[C@@H]3C=C(C)C4=Cc5c(cnn5-c5ccccc5)C[C@]4(C)[C@@]3(F)[C@@H](O)C[C@@]21C | 0% | 81% (active) | 82.4% (active) | 0 | 36% | 69.5% | 35 | 91% (active) | 83.2% (active) | 19 | 88% (active) | 73.4% (active) | -1% | 79% (active) | 24.1% | 46% | 87% (active) | 87.7% (active)
N=C(/C(=C/c1ccccc1)c1ccccc1)c1ccccc1 | 5% | 78% (active) | 97.6% (active) | 8 | 76% (active) | 98.8% (active) | 6 | 98% (active) | 98.5% (active) | -4 | 97% (active) | 97.8% (active) | 25% | 98% (active) | 98.7% (active) | 5% | 98% (active) | 97.9% (active)
CCC(=O)OCC(=O)c1ccc(-c2ccccc2)cc1 | -9% | -20% | -5.1% | -8 | 1% | -3.7% | -2 | 18% | 3% | 33 | -56% | -5.4% | 36% | 10% | 57.1% | -8% | 1% | -1.05%
CC1(C)N=C(N)N=C(N)N1c1cccc(CCCCC(=O)CCl)c1 | 15% | 89% (active) | 95.8% (active) | 0 | 72% (active) | 95% (active) | -5 | 79% (active) | 95.9% (active) | -5 | 62% | 81.6% (active) | -5% | 51% | 86.7% (active) | -18% | 91% (active) | 97.8% (active)
C[n+]1c(-c2cccc(OCCOCCOc3cccc(-c4c5cc(N)ccc5c5ccc(N)cc5[n+]4C)c3)c2)c2cc(N)ccc2c2ccc(N)cc21 | 36% | 96% (active) | 85.5% (active) | 6 | 95% (active) | 82.7% (active) | 25 | 97% (active) | 81.3% (active) | 10 | 59% | 62.9% | 22% | 94% (active) | 78.8% (active) | 35% | 95% (active) | 86.5% (active)
COc1ccc(C(SCC(N)C(=O)O)(c2ccc(OC)cc2)c2ccc(OC)cc2)cc1 (configuration not stated) | -11% | 97% (active) | 94.7% (active) | -7 | 99% (active) | 96.3% (active) | -4 | 99% (active) | 96.3% (active) | -7 | 98% (active) | 94.7% (active) | 15% | 98% (active) | 96.5% (active) | -6% | 98% (active) | 96% (active)
Clc1ccc(-c2nc3ccc(Cl)cc3[nH]2)cc1 | -2% | 90% (active) | 76.8% (active) | -3 | 88% (active) | 86.7% (active) | -5 | 93% (active) | -30.9% | 0 | 92% (active) | 84.3% (active) | 19% | 96% (active) | 88% (active) | -38% | 54% | 35.3%
CC12CC(Br)(Br)C(=O)C3C1CCCC32 | 51% | 31% | 48.9% | 48 | 60% | 41% | 37 | -38% | 86.8% (active) | 49 | 35% | 75.7% (active) | 74% (active) | 59% | 87% (active) | 74% (active) | 79% (active) | 87% (active)
COC1/C=C/OC2(C)Oc3c(C)c(OC(C)=O)c4c(c3C2=O)C(=O)C=C(NC(=O)/C(C)=C\C=C\C(C)C(O)C(C)C(O)C(C)C(OC(C)=O)C1C)C4=O (configuration not stated) | 6% | 70% (active) | 53.4% | -44 | 87% (active) | 50% | 1 | 52% | 6% | 3 | 96% (active) | 69.8% | 0% | 85% (active) | 42.6% | 5% | 90% (active) | 46.5%
[Cl][Pt+2]([Cl])([Cl])[Cl].[NH-]CC1(C[NH-])CCCC1 | 86% (active) | 99% (active) | 90.2% (active) | 68 | 99% (active) | 90.8% (active) | 62 | 86% (active) | 90.3% (active) | 57 | 81% (active) | 86% (active) | 61% | 88% (active) | 93% (active) | 56% | 98% (active) | 83.5% (active)
COC(=O)c1cccc2cccc(C(=O)Nc3ccc(Cl)cc3)c12 | 68% | 99% (active) | 90.2% (active) | 67 | 100% (active) | 93% (active) | 58 | 100% (active) | 92.3% (active) | 42 | 99% (active) | 92% (active) | 82% (active) | 82% (active) | 91.9% (active) | 87% (active) | 99% (active) | 90.3% (active)
C/C=c1/[nH]c(=O)/c(=C\c2ccccc2)[nH]c1=O | -3% | 9% | 11.3% | 2 | -1% | -3.8% | -2 | 2% | -5.45% | 3 | -2% | 24.6% | -2% | -4% | -7.35% | 24% | 1% | 4.35%
O=C(C=P(c1ccccc1)(c1ccccc1)c1ccccc1)CC(=S)CC(=O)C=P(c1ccccc1)(c1ccccc1)c1ccccc1 | 31% | 71% (active) | 97.3% (active) | 18 | 69% | 97.8% (active) | 24 | 85% (active) | 97.8% (active) | -3 | 61% | 96.2% (active) | 9% | 88% (active) | 95.9% (active) | 8% | 77% (active) | 95.2% (active)
Cc1cc(O)c2c(c1)C(=O)c1c(c(O)cc(O)c1-c1c(O)cc(O)c3c1C(=O)c1cc(C)cc(O)c1C3=O)C2=O | 14% | 60% | 64.8% | 29 | 70% (active) | 70.3% (active) | 8 | 64% | 69.8% | 27 | 79% (active) | 58.1% | 17% | 69% | 63.7% | -8% | 80% (active) | 59.1%
Cc1nc(Nc2c(C)cccc2C)c2c(C)c[nH]c2n1 | -2% | 2% | 86.8% (active) | -5 | 3% | 69.1% | 0 | 1% | 85.2% (active) | -1 | -1% | 27.2% | -4% | -2% | 75.5% (active) | -2% | -5% | 90.3% (active)
Nc1nc(N)c2cc(S(=O)c3ccc4ccccc4c3)ccc2n1 (configuration not stated) | 4% | 17% | 24.2% | 29 | 64% | 79.2% (active) | 2 | 9% | 19.5% | -1 | -18% | -42.4% | -21% | -19% | -13.9% | -4% | 3% | 13.5%
O=C(O)/C=C/c1ccc([N+](=O)[O-])o1 | 12% | 50% | 87.4% (active) | 5 | 38% | 80% (active) | 9 | 67% | 90% (active) | -3 | 38% | 62.4% | 4% | 42% | 76% (active) | 11% | 81% (active) | 93.2% (active)
